Results on six targets are retold here after the supplement of paper PMC10849652.

About 8,800 targets were measured; listed, in parts, are those with a hit and a random draw of the rest. About 0.5% of all pairs of compound and target were hits. A number with no mark means an inactive call.

Test in all cases: log2 fold change, soluble protein after heating vs DMSO (PISA); higher = thermal stabilisation; K562 lysate, 10 uM; active = over 0.2 and 3.5 SD of the protein, either way, in both replicates (recomputed)
Compound in one assay: CS(=O)(=O)CCNCc1ccc(-c2ccc3ncnc(Nc4ccc(OCc5cccc(F)c5)c(Cl)c4)c3c2)o1 [lapatinib]
The method, boiled down:
(§1)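 A 30 min treatment with 10 μM compound was applied to crude K562 extract at 1 mg/mL protein in PBS pH 7.4 with 1 mM MgCl2. Heating for 3 min spanned 48°C-58°C, after which aliquots were pooled, adjusted to 0.5% NP-40 at 4°C and spun at 21,000xg for 90 min. TMTpro 16plex LC-MS/MS of the supernatant, with channel sums equalised, gave values recorded as log-two fold change in thermal stability against solvent controls, from duplicates.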

Compound in the next assay: CS(=O)(=O)N1CCN(Cc2cc3nc(-c4cccc5[nH]ncc45)nc(N4CCOCC4)c3s2)CC1 [pictilisib]
The essentials: as §1

Compound in another assay: Cc1ccc(NC(=O)c2ccc(CN3CC[C@H](N(C)C)C3)c(C(F)(F)F)c2)cc1Nc1nccc(-c2cncnc2)n1 [bafetinib]
The method, boiled down:
as §1

Compound in assay [1]: NC(=O)c1cnc(N[C@@H]2CCCC[C@@H]2N)nc1Nc1cccc(-n2nccn2)c1
The essentials:
as §1

Compound in the next assay: C[C@@H](Oc1cc(-c2cnn(C3CCNCC3)c2)cnc1N)c1c(Cl)ccc(F)c1Cl [crizotinib]
The essentials: as §1

Compound in assay [2]: C[C@H](C1=CC=C(C=C1)C(=O)NC2=C3C=CNC3=NC=C2)N
The method, boiled down: as §1

Compound in a further assay: C[C@H](Nc1ncnc2nc[nH]c12)c1cc2cccc(Cl)c2c(=O)n1-c1ccccc1 [duvelisib]
The method, boiled down: as §1

Compound in another assay: Cc1cc(Nc2cc(CN3CCOCC3)c3nc(C)c(Cc4ccc(Cl)cc4F)n3n2)n[nH]1 [gandotinib]
The method, boiled down: as §1

Compound in the next assay: Cc1cc(Nc2cc(N3CCN(C)CC3)nc(Sc3ccc(NC(=O)C4CC4)cc3)n2)n[nH]1 [tozasertib]
The method, boiled down:
as §1

Compound in the next assay: Cc1ccc(-n2nc(C(C)(C)C)cc2NC(=O)Nc2ccc(OCCN3CCOCC3)c3ccccc23)cc1 [doramapimod]
The method, boiled down:
as §1

Compound in assay [3]: Cc1cccc(CC(=O)N2CCc3c2ccc(-c2cn(C)c4ncnc(N)c24)c3F)n1
The method, boiled down: as §1

Compound in a further assay: Cc1cn(-c2cc(NC(=O)c3ccc(C)c(Nc4nccc(-c5cccnc5)n4)c3)cc(C(F)(F)F)c2)cn1 [nilotinib]
The essentials: as §1

Compound in assay [4]: Cc1nc(Nc2n[nH]c3c2CN(C(=O)N[C@H](CN(C)C)c2ccccc2)C3(C)C)c2sccc2n1
The essentials:
as §1

Compound in another assay: Cc1nc(Nc2ncc(C(=O)Nc3c(C)cccc3Cl)s2)cc(N2CCN(CCO)CC2)n1 [dasatinib]
The method, boiled down:
as §1

Compound in assay [5]: Cc1ncc(-c2ccnc(Nc3ccc(S(C)(=O)=O)cc3)n2)n1C(C)C
The method, boiled down: as §1

Compound in assay [6]: Cn1cc(-c2ccc3c(c2)CCN3C(=O)Cc2cccc(C(F)(F)F)c2)c2c(N)ncnc21
The essentials: as §1

Compound in the next assay: Cn1cc(CNCC2CCN(c3ncc(C(=O)NO)cn3)CC2)c2ccccc21 [quisinostat]
The method, boiled down: as §1

Compound in a further assay: Cn1cncc1[C@@](N)(c1ccc(Cl)cc1)c1ccc2c(c1)c(-c1cccc(Cl)c1)cc(=O)n2C [tipifarnib]
The method, boiled down: as §1

Compound in assay [7]: NC(=O)Nc1cc(-c2cccc(F)c2)sc1C(=O)N[C@H]1CCCNC1
The essentials:
as §1

Compound in assay [8]: NC1(c2ccc(-c3nc4ccn5c(=O)[nH]nc5c4cc3-c3ccccc3)cc2)CCC1
The method, boiled down:
as §1

Sequence of UniProt Q9Y2X9 (Q9Y2X9 whole entry, looked up): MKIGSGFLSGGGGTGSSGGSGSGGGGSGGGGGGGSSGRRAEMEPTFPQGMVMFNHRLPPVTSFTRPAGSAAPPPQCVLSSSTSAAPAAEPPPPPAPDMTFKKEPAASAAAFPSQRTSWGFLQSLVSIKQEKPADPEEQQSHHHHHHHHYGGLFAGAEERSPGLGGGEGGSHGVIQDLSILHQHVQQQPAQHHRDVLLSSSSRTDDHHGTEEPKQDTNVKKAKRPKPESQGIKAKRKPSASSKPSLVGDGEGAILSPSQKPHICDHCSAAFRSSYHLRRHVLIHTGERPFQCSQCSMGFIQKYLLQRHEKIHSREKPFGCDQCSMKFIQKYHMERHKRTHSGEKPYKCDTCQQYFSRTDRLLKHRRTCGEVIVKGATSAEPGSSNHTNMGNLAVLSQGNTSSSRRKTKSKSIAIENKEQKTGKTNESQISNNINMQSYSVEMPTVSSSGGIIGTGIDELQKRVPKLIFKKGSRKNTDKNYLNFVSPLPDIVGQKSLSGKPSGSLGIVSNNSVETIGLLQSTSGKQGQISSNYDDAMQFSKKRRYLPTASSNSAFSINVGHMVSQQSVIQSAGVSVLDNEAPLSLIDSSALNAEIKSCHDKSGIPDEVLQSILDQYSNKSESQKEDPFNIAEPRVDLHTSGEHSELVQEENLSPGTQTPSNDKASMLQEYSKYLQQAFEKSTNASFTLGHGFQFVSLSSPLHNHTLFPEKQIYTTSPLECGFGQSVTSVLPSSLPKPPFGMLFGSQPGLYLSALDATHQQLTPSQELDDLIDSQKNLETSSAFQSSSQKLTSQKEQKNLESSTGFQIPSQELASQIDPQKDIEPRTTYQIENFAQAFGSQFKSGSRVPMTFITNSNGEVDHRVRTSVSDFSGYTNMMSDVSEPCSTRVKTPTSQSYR
Sequence of UniProt Q96K21 (Q96K21 whole entry, looked up): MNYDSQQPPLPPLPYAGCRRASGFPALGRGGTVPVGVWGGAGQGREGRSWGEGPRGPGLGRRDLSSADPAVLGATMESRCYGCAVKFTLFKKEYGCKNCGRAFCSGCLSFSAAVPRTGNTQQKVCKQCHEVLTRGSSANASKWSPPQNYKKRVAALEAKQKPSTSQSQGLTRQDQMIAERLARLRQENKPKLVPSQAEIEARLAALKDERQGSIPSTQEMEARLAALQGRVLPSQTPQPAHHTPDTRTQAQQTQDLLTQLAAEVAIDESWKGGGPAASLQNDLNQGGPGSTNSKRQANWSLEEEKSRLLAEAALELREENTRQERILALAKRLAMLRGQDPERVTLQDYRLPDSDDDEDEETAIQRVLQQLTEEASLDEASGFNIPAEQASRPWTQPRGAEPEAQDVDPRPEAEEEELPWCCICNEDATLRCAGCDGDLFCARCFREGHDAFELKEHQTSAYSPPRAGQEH
Sequence of UniProt Q15072 (Q15072 whole entry, looked up): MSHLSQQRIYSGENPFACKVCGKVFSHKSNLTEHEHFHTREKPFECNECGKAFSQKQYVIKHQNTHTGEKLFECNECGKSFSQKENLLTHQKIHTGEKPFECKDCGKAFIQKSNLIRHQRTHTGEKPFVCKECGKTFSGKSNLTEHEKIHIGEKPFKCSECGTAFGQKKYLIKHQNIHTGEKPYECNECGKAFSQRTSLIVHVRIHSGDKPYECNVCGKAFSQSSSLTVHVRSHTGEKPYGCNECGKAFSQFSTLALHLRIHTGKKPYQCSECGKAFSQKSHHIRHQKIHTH
Sequence of UniProt P42768 (P42768 whole entry, looked up): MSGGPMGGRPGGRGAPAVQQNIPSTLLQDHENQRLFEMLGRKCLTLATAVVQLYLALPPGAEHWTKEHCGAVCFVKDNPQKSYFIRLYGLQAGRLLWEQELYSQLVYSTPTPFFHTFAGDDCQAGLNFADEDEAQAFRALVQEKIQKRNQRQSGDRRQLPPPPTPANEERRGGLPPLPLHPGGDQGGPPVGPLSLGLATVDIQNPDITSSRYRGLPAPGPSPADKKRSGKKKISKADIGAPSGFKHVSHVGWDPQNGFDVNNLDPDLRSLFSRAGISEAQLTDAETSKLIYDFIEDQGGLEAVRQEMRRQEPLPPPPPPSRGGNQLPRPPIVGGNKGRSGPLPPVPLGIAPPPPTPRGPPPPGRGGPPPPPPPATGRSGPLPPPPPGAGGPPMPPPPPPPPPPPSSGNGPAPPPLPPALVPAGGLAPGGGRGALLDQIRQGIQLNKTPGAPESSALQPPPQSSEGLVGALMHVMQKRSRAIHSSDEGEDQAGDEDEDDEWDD
Sequence of UniProt Q9H582 (Q9H582 whole entry, looked up): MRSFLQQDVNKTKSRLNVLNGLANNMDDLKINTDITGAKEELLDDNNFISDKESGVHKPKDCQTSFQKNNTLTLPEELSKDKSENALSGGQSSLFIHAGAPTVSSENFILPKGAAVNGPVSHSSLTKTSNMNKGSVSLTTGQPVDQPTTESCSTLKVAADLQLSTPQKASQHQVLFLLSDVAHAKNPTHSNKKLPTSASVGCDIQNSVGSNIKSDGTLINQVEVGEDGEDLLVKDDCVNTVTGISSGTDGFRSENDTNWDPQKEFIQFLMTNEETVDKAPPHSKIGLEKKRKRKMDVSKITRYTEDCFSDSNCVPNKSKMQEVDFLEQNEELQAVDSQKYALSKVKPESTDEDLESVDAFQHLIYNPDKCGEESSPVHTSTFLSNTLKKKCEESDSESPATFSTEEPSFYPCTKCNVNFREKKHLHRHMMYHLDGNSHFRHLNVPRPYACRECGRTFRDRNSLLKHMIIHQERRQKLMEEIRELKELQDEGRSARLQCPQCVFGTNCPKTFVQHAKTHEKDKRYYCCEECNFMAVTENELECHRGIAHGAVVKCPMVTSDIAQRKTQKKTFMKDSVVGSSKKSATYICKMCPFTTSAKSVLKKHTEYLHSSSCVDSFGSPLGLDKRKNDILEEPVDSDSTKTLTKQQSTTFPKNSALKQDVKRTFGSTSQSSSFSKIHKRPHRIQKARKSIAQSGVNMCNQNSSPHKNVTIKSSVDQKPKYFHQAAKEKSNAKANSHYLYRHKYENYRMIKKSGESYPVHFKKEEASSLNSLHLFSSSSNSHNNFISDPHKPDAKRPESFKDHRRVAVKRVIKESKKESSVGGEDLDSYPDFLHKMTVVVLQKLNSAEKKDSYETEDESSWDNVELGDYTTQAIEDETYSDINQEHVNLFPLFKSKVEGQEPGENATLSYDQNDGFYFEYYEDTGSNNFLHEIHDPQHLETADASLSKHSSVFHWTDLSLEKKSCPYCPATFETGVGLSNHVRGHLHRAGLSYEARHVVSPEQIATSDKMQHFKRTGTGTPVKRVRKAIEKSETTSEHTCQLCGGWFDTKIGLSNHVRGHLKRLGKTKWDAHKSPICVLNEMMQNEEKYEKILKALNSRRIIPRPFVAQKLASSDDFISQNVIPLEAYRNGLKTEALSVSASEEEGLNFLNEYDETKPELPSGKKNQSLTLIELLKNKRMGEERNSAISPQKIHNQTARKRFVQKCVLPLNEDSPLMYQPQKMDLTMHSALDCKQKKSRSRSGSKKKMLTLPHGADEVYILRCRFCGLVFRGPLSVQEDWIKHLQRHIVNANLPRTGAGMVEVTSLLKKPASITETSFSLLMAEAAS
Sequence of UniProt Q9Y5J1 (Q9Y5J1 whole entry, looked up): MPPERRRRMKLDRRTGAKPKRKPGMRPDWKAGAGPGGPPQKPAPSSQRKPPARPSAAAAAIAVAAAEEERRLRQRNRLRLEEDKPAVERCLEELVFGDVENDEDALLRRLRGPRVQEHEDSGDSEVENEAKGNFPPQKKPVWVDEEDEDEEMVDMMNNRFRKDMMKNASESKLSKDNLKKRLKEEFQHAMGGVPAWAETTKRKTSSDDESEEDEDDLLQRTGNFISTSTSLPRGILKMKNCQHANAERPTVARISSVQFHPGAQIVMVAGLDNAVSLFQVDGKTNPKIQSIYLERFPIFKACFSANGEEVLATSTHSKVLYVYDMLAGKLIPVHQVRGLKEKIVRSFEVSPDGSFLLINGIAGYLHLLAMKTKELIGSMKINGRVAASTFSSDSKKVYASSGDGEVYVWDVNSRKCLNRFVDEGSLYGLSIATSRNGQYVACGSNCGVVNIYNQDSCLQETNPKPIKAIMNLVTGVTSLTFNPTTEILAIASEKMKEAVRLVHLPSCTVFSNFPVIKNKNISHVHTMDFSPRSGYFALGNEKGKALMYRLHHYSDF

For the target ZFYVE19 isoform 3 (UniProt Q96K21), the log2 fold change with lapatinib was 0.114; in the assay with pictilisib it was -0.02; with bafetinib it was -0.013; in assay [1] it was -0.002.
Regarding ZNF644 (UniProt Q9H582), the log2 fold change was -0.133 with pictilisib; -0.026 with crizotinib; 0.04 in assay [2]; -0.069 in the assay with duvelisib; -0.015 with gandotinib; 0.015 with tozasertib. Moreover, the log2 fold change in the assay with doramapimod was 0.037; in the assay with bafetinib, -0.165; in assay [3], 0.086; with nilotinib, -0.062; in assay [4], 0.153; with dasatinib, 0.066. Moreover, the log2 fold change is 0.017 in [5]; -0.061 in assay [6]; -0.026 with quisinostat; -0.012 with tipifarnib; 0.058 in assay [7]; -0.167 in assay [8].
Regarding ZNF146 (UniProt Q15072), the log2 fold change with duvelisib is -0.018; in the assay with dasatinib, -0.028; in assay [6], 0.188.
On to UTP18 (UniProt Q9Y5J1), for which the log2 fold change is 0.032 in the assay with lapatinib; 0.125 in the assay with pictilisib; -0.05 in the assay with crizotinib; 0.097 in assay [2]; -0.065 with duvelisib; -0.055 with gandotinib. Besides, the log2 fold change with tozasertib was 0.074; in the assay with doramapimod, -0.025; with bafetinib, -0.084; in assay [3], -0.038; with nilotinib, 0.059; in assay [4] it was -0.009. For the same target, the log2 fold change with dasatinib was 0.005; in [5] it was -0.179; in assay [6], -0.03; with quisinostat it was -0.034; in the assay with tipifarnib, -0.002; in [7] it was 0.058. The figures for the log2 fold change in assay [1] and in assay [8] were -0.016 and 0.074, respectively.
With WAS (UniProt P42768), the log2 fold change with pictilisib was -0.027; in assay [2] it was -0.16; with duvelisib it was -0.194; with gandotinib, -0.057; in the assay with tozasertib, -0.127; with bafetinib, -0.065. The log2 fold change in assay [3] was 0.103; with nilotinib, 0.636 (active); in [4] it was -0.102; in the assay with dasatinib, 0.095; in [5], 0.318; in assay [6], 0.129. Besides, the log2 fold change in the assay with tipifarnib was -0.064; in [8], 0.025.
As for ZNF281 (UniProt Q9Y2X9), the log2 fold change with crizotinib is 0.003; in the assay with duvelisib, 0.029; with doramapimod it was 0.02; with dasatinib it was -0.041; in assay [6] it was 0.031; with quisinostat it was 0.151. Also, the results for the log2 fold change in assay [7] and in assay [8] were -0.028 and 0.02, respectively.
